{"source": "PubChem BioAssay AID647", "about": "(Vanderbilt High Throughput Screening Facility, 2007)", "note": "In all, about 2,200 compounds went through this assay and about 1,400 (64%) were called active. So high a share suggests a set chosen from earlier hits. Only a sample is shown. Unmarked numbers belong to inactive results.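 The calls were made as follows: active = luminescence in either replicate above plate mean of wells with a partly effective reference agonist dose plus 3 SD; inactive = the rest.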", "data": [{"test": "isoproterenol-driven CRE-luciferase response modulation in HEK293 cells, confirmation, counter-screen for D1 allosteric modulator project, cell-based, secondary assay 2, luminescence (AID 647);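 also: isoproterenol raises cAMP through native beta-adrenoceptor Gs so signal bypasses D1; raw luminescence counts from the Envision reader with one value per duplicate well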", "settings": "isoproterenol EC30 counter-screen, at 10 µM, active compounds read high", "values": [{"smiles": "CCn1ncc(C2=NOC(C(=O)Nc3ccccc3C(=O)OC)C2)c1C", "note": "(stereo unspecified)", "luminescence": "5220 (active)"}, {"smiles": "COc1ccc(CCN(C)C(=O)C2CCCN(Cc3ccc(OC)c(OC)c3)C2)cc1OC", "note": "(stereo unspecified)", "luminescence": 2610}, {"smiles": "Cc1ccc(C2CC(c3cccc(C)c3)n3nc(N)nc3N2)cc1", "note": "(stereo unspecified)", "luminescence": 2800}, {"smiles": "Cc1ccc(S(=O)(=O)c2c(N)n(C)c3nc4ccccc4nc23)cc1", "luminescence": "3490 (active)"}, {"smiles": "COc1ccc(-n2c(Cc3cccn3C)nnc2SCC(=O)Nc2cc(C)cc(C)c2)cc1", "luminescence": 2370}, {"smiles": "C=CCSc1nc2c(c(=O)[nH]1)C(C(C)C)C(C#N)=C(N)O2", "note": "(stereo unspecified)", "luminescence": "5180 (active)"}, {"smiles": "CCOc1ccc(Cn2c(SCCCCC#N)nc3c2c(=O)n(C)c(=O)n3C)cc1OCC", "luminescence": "5750 (active)"}, {"smiles": "O=C(c1ccco1)N1CCN=C1SCc1cccc(Cl)c1", "luminescence": "3200 (active)"}, {"smiles": "CCCS(=O)(=O)N1CCC(C(=O)NCCc2ccc(OC)c(OC)c2)CC1", "luminescence": 2720}, {"smiles": "COc1nc(NCc2ccc(Cl)cc2)nc(OC)n1", "luminescence": 2930}, {"smiles": "CCOc1ccc(Nc2oc(Cc3ccccc3)nc2C#N)cc1", "luminescence": "5850 (active)"}, {"smiles": "COc1ccc(CCNc2ncnc3nc[nH]c23)cc1OC", "luminescence": "3430 (active)"}, {"smiles": "N#Cc1nc(N)nc(N(c2ccccc2)c2ccccc2)n1", "luminescence": 2880}, {"smiles": "CCc1ccc2oc(=O)cc(CN3CCCCC3C)c2c1", "note": "(stereo unspecified)", "luminescence": "3040 (active)"}, {"smiles": "COC(=O)C(C)C1Sc2ccccc2NC1=O", "note": "(stereo unspecified)", "luminescence": 3160}, {"smiles": "CCOc1ccc(-c2nnn(CC(=O)N3CCN(c4ccc(OC)cc4)CC3)n2)cc1OCC", "luminescence": "3110 (active)"}, {"smiles": "Cn1c(/C(C#N)=C2/CCCCCN2)nc2ccccc21", "luminescence": "3990 (active)"}, {"smiles": "O=C(NCc1ccco1)c1cnn2c(C(F)(F)F)cc(-c3ccco3)nc12", "luminescence": 3240}, {"smiles": "COc1ccc(-c2nnn(Cc3nc(N)nc(N4CCCCC4)n3)n2)cc1", "luminescence": "3650 (active)"}, {"smiles": "COc1ccc(-c2n[nH]c(C)c2-c2ccc(OC)c(OC)c2)c(O)c1", "luminescence": "3290 (active)"}, {"smiles": "Cc1ccc(-c2nn(-c3ccccc3)cc2CN(Cc2ccccc2)C(=O)CCC(=O)O)o1", "luminescence": "4080 (active)"}, {"smiles": "COc1ncnc2sc3c(c12)CCCC3", "luminescence": 2970}, {"smiles": "COc1ccc(S(=O)(=O)N(C)CC(=O)Nc2ccc3c(c2)OCCO3)cc1OC", "luminescence": "3480 (active)"}, {"smiles": "COC(=O)Nc1ncc(CN2C(=O)c3ccccc3C2=O)s1", "luminescence": 2570}, {"smiles": "COC(=O)c1ccccc1NC(=O)C1CCN(S(=O)(=O)c2cc(OC)ccc2OC)CC1", "luminescence": "3570 (active)"}, {"smiles": "COc1ccc(CCNC(=O)CCn2c(=O)oc3ccccc32)cc1OC", "luminescence": "3400 (active)"}, {"smiles": "COc1ccc(S(=O)(=O)Nc2ccc(S(=O)(=O)N3CCCCC3)cc2)cc1OC", "luminescence": "3220 (active)"}, {"smiles": "O=c1cc(-c2ccccc2)nc(N2CCCCC2)[nH]1", "luminescence": 3010}, {"smiles": "COc1ccc(-c2nn3c(-c4ccccc4)nnc3s2)cc1OC", "luminescence": "8440 (active)"}, {"smiles": "CCn1cc(C(=O)NCC2COc3ccccc3O2)c2cc(OC)c(OC)cc2c1=O", "note": "(stereo unspecified)", "luminescence": 2910}, {"smiles": "CCCN1Cc2cccc(C(=O)NCc3ccccc3)c2C1=O", "luminescence": "3680 (active)"}, {"smiles": "CCn1c(=N)c(S(=O)(=O)c2ccc(F)cc2)cc2c(=O)n3ccccc3nc21", "luminescence": "5680 (active)"}, {"smiles": "N#Cc1nc(Cc2ccccc2)oc1NCCc1ccccc1", "luminescence": "4280 (active)"}, {"smiles": "FC(F)(F)c1cc(-c2ccco2)nc(N2CCOCC2)n1", "luminescence": "4220 (active)"}, {"smiles": "COc1ccc(CCNC(=O)c2cc3sccc3n2C)cc1OC", "luminescence": 3110}, {"smiles": "COc1ccc(Nc2oc(-c3ccccc3Cl)nc2C#N)cc1", "luminescence": "3960 (active)"}, {"smiles": "C/C(Cl)=C\\Cn1c(Nc2cccc(C)c2)nc2c1c(=O)n(C)c(=O)n2C", "luminescence": "3460 (active)"}, {"smiles": "c1ccc(COc2nsnc2N2CCOCC2)cc1", "luminescence": 4500}, {"smiles": "O=C(CSc1nnc2scc(-c3ccc(F)cc3)n12)NCc1ccco1", "luminescence": 2580}, {"smiles": "Cc1cc(C)c2c(n1)nn1c(-n3ccnc3)cc(C)nc21", "luminescence": "3020 (active)"}, {"smiles": "Cn1c(=O)c2[nH]c(NCC3CCCO3)nc2n(-c2ccccc2)c1=O", "note": "(stereo unspecified)", "luminescence": 2780}]}]}
